Screening data as filed in PubChem BioAssay.
Hits are enriched below; roughly 9.4% of the tested compounds scored in any of these assays.
Rab9 promoter act – activators of Rab9 promoter; Huh7 Rab9 promoter-luciferase reporter, luminescence, 24 h; Potency, µM (titrated, usually from 9.22 µM), without a hit: at the top dose activation, negative = inhibition, usual class: activators; 320,000 tested, 2.8% active; also: % of control where 0% means no effect; nearly all actives have a fitted effect of over 60% in size
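Huh7 reporter line, Rab9 promoter upstream of luciferase. Compound exposure 24 h at 37 °C in reduced-serum medium with 10% FBS. Read-out: luminescence.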
SMN2 splice enh – SMN2 splice variant enhancement | HEK293 SMN2-luciferase splicing reporter, luminescence, 30-36 h | Potency, µM (doses to about 46.1 µM), for the others: at the top dose activity change, positive = activation, most hits filed as activators | 210,000 tested, 2.8% active | AID 1458; also: % of control where 0% means no effect; nearly all actives have a fitted effect of over 55% in size
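HEK293 cells carry an SMN2 minigene-luciferase reporter in which exon 7 inclusion puts luciferase in frame. Cells were seeded at 2000 cells/well, attached for 10-12 hours, then exposed to compounds for 30-36 hours at 37C before ONE-Glo luminescence.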
FLuc modulator – firefly luciferase modulation, counter-screen for miR-21 project | purified FLuc, Km substrates, luminescence inhibition | 360,000 tested, 6.9% active | P08659 | AID 588342 | Potency, µM (doses to about 57.5 µM), without a hit: at the top dose activity change, negative = inhibition, most hits filed as inhibitors;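 also: plate controls were vehicle for no effect and reference inhibitor for full effect; nearly all actives have a fitted effect of over 55% in size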
Target sequence (P08659 whole entry, looked up): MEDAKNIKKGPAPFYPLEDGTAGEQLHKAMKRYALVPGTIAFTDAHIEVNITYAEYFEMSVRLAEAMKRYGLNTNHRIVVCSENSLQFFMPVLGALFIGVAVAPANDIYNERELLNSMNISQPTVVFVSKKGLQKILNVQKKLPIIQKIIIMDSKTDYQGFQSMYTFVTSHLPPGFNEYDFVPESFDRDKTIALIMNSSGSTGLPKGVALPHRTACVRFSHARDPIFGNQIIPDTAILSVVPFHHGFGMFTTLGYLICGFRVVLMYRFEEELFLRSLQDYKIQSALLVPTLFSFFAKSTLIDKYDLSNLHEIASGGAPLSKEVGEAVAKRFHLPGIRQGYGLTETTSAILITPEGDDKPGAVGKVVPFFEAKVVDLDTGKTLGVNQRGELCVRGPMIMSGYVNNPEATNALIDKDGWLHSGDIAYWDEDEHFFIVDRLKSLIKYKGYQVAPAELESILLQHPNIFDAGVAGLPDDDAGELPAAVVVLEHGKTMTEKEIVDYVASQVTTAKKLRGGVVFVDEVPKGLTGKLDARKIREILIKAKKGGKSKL
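Purified P. pyralis luciferase, 10 nM final, with Km-level 10 uM D-luciferin and 10 uM ATP in 50 mM Tris acetate pH 7.5, 10 mM Mg acetate, 0.01% Tween-20, 0.05% BSA; 6-point qHTS titration about 60 µM downward; luminescence read.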
ELG1 DNA repair – blocks ELG1-dependent DNA repair in HEK293T cells; HEK293T ELG1-luciferase reporter, luminescence, 16 h; DNA damage induced by 5-fluorouridine; Potency, µM (doses to about 46.1 µM), for the others: at the top dose activity change, negative = inhibition, actives largely listed as inhibitors; 330,000 tested, 2.3% active; AID 504467; also: % is scaled to controls: 0 for no effect and ±100 for the full control effect; nearly all actives have a fitted effect of over 55% in size
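DMSO vehicle served as the neutral condition. Each well held 2,000 cells given 5-fluorouridine plus compound; after 16 hr at 37 °C/5% CO2, ONE-Glo was added and luciferase measured 30 min later.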
NPC1 prom act – activates the NPC1 promoter. Huh7 NPC1 promoter luciferase reporter, 24 h. Potency, µM (titrated, usually from 9.22 µM), inactives show at the top dose activation, hits mostly activators. 320,000 tested, 2.4% active. AID 485313; also: % of control where 0% means no effect; nearly all actives have a fitted effect of over 60% in size
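Quantitative HTS used a cell-based reporter: Huh7 cells stably bearing the NPC1 promoter upstream of luciferase were treated with compounds for 24 h, and promoter activation was read as luminescence.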
ELG1 genotoxic – inducers of genotoxicity in HEK293T ELG1-luciferase cells; Potency, µM (doses to about 46 µM), without a hit: at the top dose activity change, positive = activation, actives largely listed as activators; 330,000 tested, 1.3% active; HEK293T ELG1-luciferase reporter, luminescence, 16 h; also: % of control where 0% means no effect; nearly all actives have a fitted effect of over 60% in size
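16 hr compound incubation (37 °C, 5% CO2) of HEK293T cells carrying luciferase-tagged ELG1; luciferase then measured by ONE-Glo luminescence after 30 min at RT.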
Starred values were filed as active, the others as inactive; ? = inconclusive; . = no result given. Calls follow the shape of the dose curve; as a rule, active = well fitted curve in the direction sought with a large enough effect; inconclusive = small, poorly fitted or top-dose-only effect, or another doubt; inactive = no such curve, though single readings can be large; an effect the other way counts as inactive or inconclusive. Potency is read from the fitted curve at half-maximal effect.

SMILES | Rab9 promoter act | SMN2 splice enh | FLuc modulator | ELG1 DNA repair | NPC1 prom act | ELG1 genotoxic
COc1ccc(/C=C2\SC(=S)N(CC(=O)NC3C=CS(=O)(=O)C3)C2=O)cc1 (centres undefined) | 1% | . | 1.9µM* | 2% | 3% | 2%
CCc1ccc(C(=O)/C=C2\Sc3ccccc3NC2=O)cc1 | -5% | . | 13µM* | ? | -1% | 11%
Cc1ccc(C)c(NC(=O)Cn2c(=O)n(Cc3ccc4c(c3)OCO4)c(=O)c3ccccc32)c1 | . | -2% | -2% | . | . | .
O=C(Nc1nc2c(s1)CCCC2)c1ccc(N2C(=O)CCC2=O)cc1 | ? | . | 19µM* | ? | ? | ?
COc1ccc(-n2nnnc2C2CCN(S(=O)(=O)c3ccc(C)cc3)CC2)cc1 | . | -16% | 7% | . | . | .
Cc1ccc(CNC(=O)Cn2cc(S(=O)(=O)Cc3cccc(Cl)c3)c3ccccc32)cc1 | . | . | -2% | . | . | .
Cc1cc(Oc2c(C(F)(F)F)oc3c(CN4CCC(C)CC4)c(O)ccc3c2=O)cc(C)c1Cl | . | 0% | -1% | . | . | .
COc1ccc(N2C(=O)/C(=C\c3ccco3)N=C2SCC(=O)N(C(C)C)C(C)C)cc1Cl | -9% | -12% | 3% | 13µM* | 0% | -9%
CCSc1nc(-c2ccccc2)nc(C(Cl)Cl)n1 | -40% | 2% | 1% | 18µM* | -31% | -16%
CCCc1cc2c(n1CCc1ccc(Cl)cc1)C(C)C1CN(C(=O)c3ccccc3)C(C)(C(=O)OC)C21 (centres undefined) | . | -17% | . | . | . | .
COC(=O)Cc1[nH]n(-c2nc3ccccc3s2)c(=O)c1C(C)=Nc1ccc(Cl)cc1 | -58% | . | 12µM* | ? | -44% | 2%
Brc1ccc(-c2ccc(CNCCSc3nnnn3-c3ccccc3)o2)cc1 | . | -35% | 2% | . | . | .
N#C/C(=C\c1ccc(-c2cccc([N+](=O)[O-])c2)o1)C(=O)N1CCOCC1 | -2% | . | ? | -4% | 2% | 1%
COc1ccc(C(=O)NCCc2cn3ccccc3n2)cc1 | 1% | . | -17% | ? | 11% | 5%
COc1cc(/C=C2\SC(=S)N(NC(=O)c3ccccc3OC)C2=O)ccc1O | -3% | . | 4.3µM* | 6% | -4% | 4%
COc1ccc(C(=O)Cn2c(=N)n(C)c3ccccc32)cc1 | ? | . | 8.5µM* | ? | 26% | ?
CN(C)c1ccc(/C=N/N=C2/NC(=O)/C(=C/c3ccc([N+](=O)[O-])cc3)S2)cc1 | ? | 28% | 0.11µM* | ? | ? | 5%
COC(=O)Cc1[nH]n(-c2ccccc2)c(=O)c1C(C)=Nc1ccccc1 | 3.2µM* | -14% | ? | ? | ? | 10%
CC(C)CNC(=O)COCc1cc(-c2ccc3c(c2)OCO3)on1 | 28% | . | ? | ? | 20% | ?
Cc1ccc(C(=O)O/N=C(\N)c2ccccn2)cc1 | 1.1µM* | . | 0.024µM* | ? | 0.5µM* | ?
COC(=O)c1ccc(-c2ccc(F)cc2)nc1C | 3.5µM* | ? | 3.4µM* | ? | 3.5µM* | ?
Cc1ccc(NC(=S)NNc2ncc(C(F)(F)F)cc2Cl)cc1 | -17% | -11% | -2% | ? | -5% | -16%
COc1ccc(C(=O)C2CCN(C(=O)Nc3ccc(C)cc3)CC2)cc1 | 14% | . | 4.8µM* | -6% | 10% | -10%
COc1ccc(CCN(C)C(=O)c2cnc(C)cn2)cc1OC | 0% | . | 0% | 0% | -7% | 2%
Cc1cc2nc(C)c(Cl)c(=O)n2[nH]1 | -2% | 20% | -18% | 1% | 7% | 4%
SMILES | Rab9 promoter act | SMN2 splice enh | FLuc modulator | ELG1 DNA repair | NPC1 prom act | ELG1 genotoxic
O=C(O)c1cc(O)ccc1NC(=O)c1cccc2ccccc12 | 3% | . | ? | ? | -3% | -5%
C=CCn1c(COc2cc(C)ccc2C(C)C)nnc1SCC(=O)c1c(N)n(C)c(=O)n(C)c1=O | -4% | -29% | 4.8µM* | ? | 1% | -4%
CC1CN=C(NC(=O)c2cccc([N+](=O)[O-])c2)S1 (centres undefined) | 0.4µM* | . | 2.4µM* | ? | 0.5µM* | ?
Cc1cccc(OCC(=O)Nc2nnc(S(=O)(=O)N3CCc4ccccc43)s2)c1 | . | . | 4% | . | . | .
COc1ccc(S(=O)(=O)Nc2cccc(-c3ccc(N4CCCCCC4)nn3)c2)cc1F | . | . | 5.4µM* | . | . | .
Cc1cc(C)c2c(n1)nn1c(C)c(CCC(=O)Nc3cccc(C)c3C)c(C)nc21 | . | 15% | 2% | . | . | .
Cc1ccc(C(=O)O/N=C(\N)c2ccccn2)cc1C | 0.5µM* | . | 0.095µM* | ? | 0.32µM* | 0.33µM*
Cc1cccc(NC(=O)c2cccc(N3C(=O)CCC3=O)c2)c1 | 0% | . | 1% | 1% | 3% | -1%
O=C(Oc1ccc2c3c(c(=O)oc2c1)CCCC3)c1cccs1 | -3% | -10% | 17µM* | 10% | -4% | 2%
CCCN1CCN(CCNC(=O)Nc2ccc(OC)cc2OC)CC1 | . | 8% | 5% | . | . | .
COc1ccc(C(=O)c2sc(Nc3ccccc3)nc2N)cc1 | 19% | . | -18% | ? | 8% | 2%
COc1ccccc1NC(=O)c1sc2nc3c(cc2c1N)CCCCCC3 | . | -5% | -11% | . | . | .
N/C(Cc1ccc(Cl)c(Cl)c1)=N\OC(=O)c1cccs1 | 0% | 9% | -12% | -4% | -3% | 0%
CCOc1cc(/C=C2\C(=O)N(Cc3ccc(C)cc3)C(C)=C2C(=O)OC)ccc1O | -6% | -20% | -1% | 13µM* | -2% | 0%
Cc1ccc2c(Cl)c(C)c(N3CCCC3)nc2n1 | 2% | -10% | 17µM* | 0% | -2% | 1%
Cc1cc(C)nc(NC(=NCCc2c[nH]c3ccccc23)NC(=O)Nc2cccc([N+](=O)[O-])c2)n1 | -6% | -14% | 0% | 5.2µM* | -5% | -4%
Cc1cc(O)c(C)c2c1CC[C@H]1[C@H](C)C(=O)O[C@H]21 | . | 0% | . | . | . | .
Cc1ccccc1OCC(=O)N(Cc1ccc(N(C)C)cc1)CC1CCCO1 (centres undefined) | . | -14% | -11% | . | . | .
Cc1ccc(/C=C/C(=O)c2nc3ccccc3[nH]2)cc1 | 11% | ? | 0.76µM* | ? | 0% | 1%
O=C(CSc1nnc(NCc2ccccc2)s1)NC1CCS(=O)(=O)C1 (centres undefined) | -13% | . | 17µM* | -5% | 0% | 0%
COc1ccc(Nc2nc(N)nc(CCl)n2)cc1 | -48% | . | 6µM* | ? | . | ?
